Assay results as given in PubChem BioAssay AID624352 (Sanford-Burnham Center for Chemical Genomics, 2012).
Hit rate of the full screen: of about 360,000 compounds, about 2,600 (0.72%) were called active.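 Rule for the calls: active = inhibition of the luminescence signal of 40% or more relative to plate controls, in a single-dose primary screen at 18.75 µM; inactive = the rest.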 Only a selection was taken, and actives are over-represented in it overall.

assay: blockers of HIF-2a driven luciferase – luminescence, 786-0 RCC cells, primary screen (AID 624352); conditions: 786-0 RCC cells HIF-2a reporter, overnight, at 18.8 µM, active compounds read high

inhibition, active:
CCCc1[nH]nc2c1C(c1ccc(Br)s1)C(C#N)=C(N)O2 (centres undefined) 80.8%
COc1ccc(NC(=O)/C(Cl)=C(/Cl)S(=O)Cc2ccc(C)cc2)cn1 (centres undefined) 90.8%
CCC(C)Cn1c(O)cc2nn(-c3nc4ccccc4s3)c(=O)c-2c1C (centres undefined) 80.9%
O=[N+]([O-])c1c(NCCO)cc(Sc2nc3ccccc3s2)c2nonc12 87%
Cc1cccc(-n2ncc(Cl)c(Cl)c2=O)c1 84.5%
Cc1ccccc1C(CC(=O)c1cccs1)C(C#N)C#N (centres undefined) 59.7%
O=C(CN1C(=O)c2ccccc2S1(=O)=O)N1CCc2ccccc21 82.3%
Cc1ccc(N(Cc2cc(=O)[nH]c3ccccc23)C(=O)CCl)cc1 45.7%
CCC(C)(C)c1ccc(Oc2ccc(NC(=O)COC(=O)C3=COCCO3)cc2)cc1 82.3%
CC[C@@H]1Cc2cc(O)ccc2C2=C1c1ccc(O)cc1C[C@H]2CC 45.9%
CCn1c(/C=C/c2ccc([N+](=O)[O-])o2)nc2ccccc2c1=O 56.6%
O=C(CCl)Nc1ccc(Sc2ccc(NC(=O)CCl)cc2)cc1 58.1%
CC(C)C[C@@H](N)c1nnc(SCC(=O)c2ccc(Cl)cc2)o1 56.9%
COc1ccc2c(c1)c(=Cc1ccc(N(C)C)cc1)c1cc(-c3ccccc3)[n+](C)n12 88.2%
CS(=O)(=O)N(Cc1ccc(Cl)cc1)c1ccc(C(=O)NCCSCc2ccco2)cc1 43.2%
CN1CCN(CCCNC(=O)c2ccc(/C=C3\Oc4ccccc4N(Cc4ccc(Cl)cc4)C3=O)cc2)CC1 89.4%
CN(C)CCNC(=O)c1ccc(Cl)c2cc3ccccc3nc12 43.6%
CC(C)(C)c1cc(C(=O)N/N=C/c2ccc([N+](=O)[O-])s2)n[nH]1 80.5%

inhibition, inactive:
O=C1COc2ccc(C(=O)CSc3ccc(Br)cc3)cc2N1 -19.3%
CCOc1ccc(NCCC(=O)c2ccc3c(c2)OCO3)cc1 -129%
C=CCN1C(=NC(=O)COc2ccccc2)SC2CS(=O)(=O)CC21 (centres undefined) 4.93%
CC(C)C1Nc2c(C(=O)O)cccc2C(Nc2ccccc2C(=O)O)C1(C)C (centres undefined) 19%
COCCN(C(=O)CCC(=O)Nc1nccs1)C(C(=O)NC(C)(C)C)c1ccc(Cl)cc1 (centres undefined) 5.58%
CCc1ccccc1N(CC(=O)NCCSCc1ccco1)S(C)(=O)=O 11.4%
CC(NC(=O)C(=O)NN=C1CCC(C(C)(C)C)CC1)c1ccccc1 (centres undefined) 13.2%
CCCc1nc2c([nH]1)C(c1cccnc1)C(C#N)=C(N)O2 (centres undefined) 20.2%
CCOCCc1c(O)nc(SCC(=O)NCc2ccco2)[nH]c1=O 11%
CCc1ccc(Oc2nc([N+](=O)[O-])nn2C)cc1 -0.728%
C=CCOc1ccccc1CNn1c(C)n[nH]c1=S 21.3%
Cc1cc(Br)cn2c(Cc3ccccc3C(F)(F)F)c(C3CCCCC3)nc12 7.15%
C[C@]12c3[nH]c4ccc(Cl)cc4c3CCN1C(=O)[C@@H](CC(=O)NCCCn1ccnc1)C[C@@H]2C(=O)N1CCOCC1 6.91%
CC=CCn1c(SCCCc2ccccc2)nc2c1c(=O)[nH]c(=O)n2C 3.87%
CC(C)C(C(=O)NC1CCCCC1)N(CC1CCCO1)C(=O)CNS(=O)(=O)c1ccc(F)cc1 (centres undefined) 12.1%
O=C(NCc1cccnc1)C12CC3CC(CC(C3)C1)C2 21.4%
CSc1ccccc1NC(=O)Cc1ccc(Br)cc1 -11.3%
COCCCNC(=O)CNC(=O)c1nn(-c2ccc(OC)cc2)c(=O)c2ccccc12 4.73%
COc1cc2c(cc1OC)CC1(CCCCC1)N=C2 10.1%
CCN1CCN(C(=O)C2(NC(=O)Nc3cccc(F)c3)CCCCC2)CC1 9.23%
O=S1(=O)CC(N2CCN(Cc3ccccc3F)CC2)CN1Cc1cn(Cc2cccc(C(F)(F)F)c2)nn1 (centres undefined) 1.15%
O=S(=O)(NCc1ccccn1)c1ccc(Br)s1 -3.82%
CC(C)OCCCNC(=O)CNC(=O)c1cccs1 -6.91%
O=C(CNCc1ccco1)Nc1cc(S(=O)(=O)N2CCOCC2)ccc1N1CCCC1 12.6%
O=C(NCCC(=O)N1O[C@@H]2C=C[C@H]1C2)OCC1c2ccccc2-c2ccccc21 3.4%
COc1ccc(-c2nc3ccc(Br)cn3c2Cc2ccc(C)cc2)cc1OC -137%
CC1(C(=O)O)CCN1C(=O)/C=C/c1ccccc1 (centres undefined) 3.94%
CCN(CC)CCOc1ccc2c(c1)C(=NNC(=O)c1ccccn1)c1cc(OCCN(CC)CC)ccc1-2 13.8%
O=C(Nc1ccccc1C(=O)O)c1cc(S(=O)(=O)N2CCCCC2)cs1 -9.72%
COc1ccc(NC(=O)CN2C(=O)COc3ccc(S(=O)(=O)N4CCOCC4)cc32)cc1 -0.73%
Cc1[nH]c2ccc(S(N)(=O)=O)cc2c1C 11.6%
CCN(CC)c1ccc(NC(=O)CCc2nnc3ccc(N4CCCCC4)nn23)c(C)c1 -2.16%
C/C(=N\NS(=O)(=O)c1ccc(Cl)cc1)c1ccc(NC(=O)c2ccco2)cc1 -80.3%
COCc1cc(=O)n2[nH]c(C)c(-c3ccccc3)c2n1 11.1%
Cc1ccc(C(=O)Nc2c(-c3ccccc3)[nH][nH]c2=O)cc1 -3.55%
COc1ccc(C2/C=C\CN(CC(C)C)CC(=O)N2Cc2ccc(F)cc2)cc1 (centres undefined) 4.31%
NC(N)=Nc1nc2ccc(Br)cc2c(=O)[nH]1 -20.2%
Cn1c(=O)c2ccccc2n(CC(=O)Nc2ccc3c(c2)OCCO3)c1=O 0.929%
O=C(NCc1cccs1)c1ccc(CS(=O)Cc2ccccc2Cl)o1 (centres undefined) -0.00949%
COCCNC(=S)Nc1cc(S(=O)(=O)N2CCOCC2)ccc1N1CCCCC1 11.9%
CC(Sc1nncn1C)C(=O)NCCC1=CCCCC1 (centres undefined) 1.01%
CC1(C(=O)Nc2ccc3c(c2)OCCO3)CN(S(C)(=O)=O)CC(=O)N1Cc1cccc(F)c1 (centres undefined) 11.6%
COc1cc(/C=C(\C#N)C(=O)Nc2ccc3ccccc3c2)c([N+](=O)[O-])cc1OC 17%
COC(=O)c1ccc(OC(=O)c2cnccn2)cc1 17.4%
Cc1cc(C)c(SCCc2ccncc2)c(C)c1 10%
c1ccc(-c2ccnc3nc(-n4cccc4)nn23)cc1 -8.27%
CCc1cc(=O)oc2c(C)c(OCC(=O)N3CC[C@@]4(O)CCCC[C@H]4C3)ccc12 -4.19%
C=CCn1c(SCC(=O)NC(=O)Cc2ccccc2)nc2ccccc2c1=O 15.8%
CC(=O)N1c2ccc(S(=O)(=O)N3CCCC(C(=O)Nc4ccc(C)cc4C)C3)cc2CC1C (centres undefined) 17%
Cc1ccc(S(=O)(=O)N(C)C)cc1NC(=O)COC(=O)C1COc2ccccc2O1 (centres undefined) 3.99%
CC(=O)OCC1(O)CC23CCC4c5ccoc5CCC4(C)C2CCC1C3 (centres undefined) 7.41%
CCc1cccc(NC(=O)CCCN2C(=O)C(c3ccccc3)Oc3cccnc32)c1 (centres undefined) 9.51%
CC1=NC2(CCCc3c2no[n+]3[O-])N(O)C1(C)C (centres undefined) -5.63%
COc1ccc([N+](=O)[O-])cc1N(CC(=O)Nc1ccccc1C(=O)N1CCOCC1)S(C)(=O)=O 3.69%
CC1CC(=O)Nc2ccccc2N1C(=O)COc1ccc2cc(Br)ccc2c1 (centres undefined) 10.2%
Cc1ccc(Cl)c(OCC(=O)NN2CCN(C)CC2)c1 13.6%
COc1ccc(CNC(=O)COc2ccccc2C(=O)c2cnn(-c3ccccc3)c2)cc1OC -184%
OCCCNC(c1ccccc1)c1ccc(O)cc1 (centres undefined) 1.29%
CCOCCCN(C(=O)Cn1nnc(-c2ccc(OC)c(OC)c2)n1)C(CC)C(=O)NC1CCCC1 (centres undefined) 18.1%
COc1cc(OC)c(C2=NOC(C(=O)Nc3c(C)n(C)n(-c4ccccc4)c3=O)C2)cc1Cl (centres undefined) 11.3%
O=C(CNC(=O)OCc1ccccc1)Oc1cc2oc(=O)cc(-c3ccccc3)c2cc1Cl -13.9%
CC[C@]1(c2ccccc2OC)C(=O)N(C(=O)OC)N1C(=O)OC 18.5%
COc1cccc(CNC(=O)C2CCCN(c3ncnc4c3nc3n4CCCCC3)C2)c1 (centres undefined) 0.819%
C/C(Cc1ccccc1)=N\NC(=O)CNC(=O)c1cccc(Br)c1 14%
CCN(CC(=O)NC(C)C)C(=O)CCNC(=O)c1ccc(Cl)cc1 14.3%
CC(NS(=O)(=O)c1ccccc1)c1n[nH]c(=S)n1-c1ccccc1 (centres undefined) 16.8%
O=C(CSc1nc2cccc(F)c2c(=O)n1-c1ccccc1)Nc1ccc2c(c1)CCC2 -5.39%
CC1(C)CC2CC(C)(CN2c2ncnc3ccc(Br)cc23)C1 (centres undefined) 31.5%
COc1ccccc1-c1nc(C(F)(F)F)c(OC)o1 4.93%
O=C1NC(=O)C(CCc2ccccc2)(c2ccccc2)N1 (centres undefined) 17.5%
Cc1cc(Cl)c(S(=O)(=O)N(C)C)cc1OCC(N)=O 7%
CCOc1ccc(CN2CCN(Cc3ccc4cc(F)ccc4n3)CC2CCO)cc1 (centres undefined) 12.7%
CCOC(=O)c1sc(/N=C/C2=C(O)CC(C)(C)CC2=O)c(C(=O)OCC)c1C -268%
CCN(C(=O)c1cc([N+](=O)[O-])ccc1NCc1cccnc1)c1ccccc1 11.9%
CN(C)C(=O)c1ccc(NC(=O)c2ccccc2-c2ccccc2)cc1 19.3%
COc1ccc(NC(=O)COC(=O)CNC(=O)C2CCCCC2)cc1 12.4%
